Experimental data from PubChem BioAssay AID743366 (National Center for Advancing Translational Sciences (NCATS), 2014).
Non-standard residues stand in square brackets, D forms with d. Residues, ends and D or L forms follow the SMILES beside them. Orn = NCCC[C@H](N)C(=O)O

Assay: qHTS profiling of inhibitors of Plasmodium falciparum (HB3) proliferation (acoustic dispense)
Conditions: P. falciparum HB3 in erythrocytes, SYBR Green, 72 h; at 49.8 µM (top of the series) unless noted
From the text: Plasmodium falciparum is a virulent malarial parasite that kills 1-2 million people worldwide each year. Transmitted by mosquitoes, the sporozoite form of the parasite enters the blood stream to infect hepatocytes, where they become merozoites that infect red blood cells (erythrocytes). Within erythrocytes, merozoites begin a […] cycle of growth and division, after which the parasite is released to infect new red blood cells. Gametocytes, which form within erythrocytes as well, circulate in the bloodstream and are ingested by the mosquito, thereby completing the life cycle. To profile malarial isolates for differential chemical responses and to identify inhibitors of malarial growth, an assay that measures P. falciparum growth and replication within erythrocytes was employed. This assay uses a DNA binding fluorescent dye (SYBR Green) to detect parasite DNA following cell lysis. Because mature erythrocytes lack DNA, only Plasmodium-derived DNA is detected.
The SYBR Green viability assay was adapted from a method described previously (Plouffe et al., 2008). For screening 3 ul culture medium was dispensed into 1536 well black clear bottom plates (Aurora Biotechnologies) using a Multidrop Combi (Thermo Fisher Scientific Inc.), 23 nL of compounds in DMSO were added by an acoustic dispenser (EDC Biosystems), and 5 ul of erythrocytes infected with P. falciparum (0.3% parasitemia, 2.5% hematocrit final concentration) were added. The plates were incubated at 37 C in a humidified incubator in 5% CO2 for 72 h, and 2 ul lysis buffer (20 mM Tris HCl, 10 mM EDTA, 0.16% saponin, 1.6% triton X, 10X SYBR Green I supplied as 10,000X […] by Invitrogen) was added to each well. The plates were mixed for 25 sec with gentle shaking and incubated overnight at room temperature in the dark. The following morning, fluorescence intensity at 485(14) nm excitation and 535(25) nm emission wavelengths was measured on an EnVision (Perkin Elmer) plate reader. Plate reads were normalized relative to the control inhibitor (0.29 uM artemisinin) and vehicle (DMSO) wells present on each plate and then corrected by an algorithm using vehicle-only control plates at the beginning and end of the compound plate stack.

| SMILES | activity (normalised, proliferation) |
| --- | --- |
| COc1ccc2cc3[n+](cc2c1OC)CCc1cc2c(cc1-3)OCO2 | -1.06% |
| CC(C)C[C@@H]1NC(=O)[C@H](CCCN)NC(=O)[C@H](C(C)C)NC(=O)[C@@H]2CCCN2C(=O)[C@@H](Cc2ccccc2)NC(=O)[C@H](CC(C)C)NC(=O)[C@H](CCCN)NC(=O)[C@H](C(C)C)NC(=O)[C@@H]2CCCN2C(=O)[C@@H](Cc2ccccc2)NC1=O (cyclo(V[Orn]L[dF]PV[Orn]L[dF]P)) | 3.19% |
| CCCCN(CCCC)CC(O)c1cc(Cl)cc2c1-c1ccc(Cl)cc1C2=Cc1ccc(Cl)cc1 (stereo not given) | -1.5% |
| COc1cc2nc(N3CCCN(C)CC3)nc(NC3CCN(Cc4ccccc4)CC3)c2cc1OC | -1.22% |
| CC1(C)N=C(N)N=C(N)N1c1ccc(Cl)cc1 | -0.199% |
| COc1cc2c(Oc3ccc(NC(=O)C4(C(=O)Nc5ccc(F)cc5)CC4)cc3F)ccnc2cc1OCCCN1CCOCC1 | 17.9% |
| Cc1nc2c(C#N)cccc2n1-c1ccc(C(=O)NC2CC2)s1 | 1.48% |
| CCCCCCOC(=O)C1(O)CC2OC1(C)n1c3ccccc3c3c4c(c5c6ccccc6n2c5c31)C(=O)NC4 (stereo not given) | 100% [at 1.88 µM] |
| CCN(CC)CCNC(=O)c1c(C)[nH]c(C=C2C(=O)Nc3ccc(F)cc32)c1C | 0.208% [at 100 µM] |
| C[C@@H](Oc1ccc2[nH]nc(C=Cc3cnn(CCO)c3)c2c1)c1c(Cl)cncc1Cl | 1.95% |
| C=C[C@@H]1CN2CCC1C[C@@H]2C(O)c1ccnc2ccc(OC)cc12 (stereo not given in full) | 1.73% |
| Cc1cnc(Nc2ccc(CN3CCOCC3)cc2)nc1Nc1cccc(S(=O)(=O)NC(C)(C)C)c1 | 0.609% |
| Cc1cn(-c2cc(NC(=O)c3ccc(C)c(Nc4nccc(-c5cccnc5)n4)c3)cc(C(F)(F)F)c2)cn1 | 1.32% |
| CC(=O)Nc1nc(C)c(-c2ccc(Cl)c(S(=O)(=O)NCCO)c2)s1 | -1.46% |
| CC[C@@]1([C@@H]2O[C@@H]([C@H]3O[C@@](O)(CO)[C@H](C)C[C@H]3C)C[C@H]2C)CC[C@H]([C@]2(C)CC[C@]3(C[C@H](O)[C@@H](C)[C@@H]([C@@H](C)[C@@H](OC)[C@H](C)C(=O)O)O3)O2)O1 | 1.41% [at 23.2 µM] |
| C[C@@H]1CCC2[C@@H](C)[C@@H](O)O[C@@H]3O[C@@]4(C)CC[C@@H]1[C@@]23OO4 (stereo not given in full) | -0.43% |
| O=C1c2c(O)ccc(O)c2C(=O)c2c(NCCNCCO)ccc(NCCNCCO)c21 | -5.84% |
| CC(=NNC(=S)N1CCC1)c1ccccn1 | -0.583% |
| C=CCn1c(=O)c2cnc(Nc3ccc(N4CCN(C)CC4)cc3)nc2n1-c1cccc(C(C)(C)O)n1 | -0.406% |
| CCC(=O)N1CCN(c2ccc(-n3c(=O)ccc4cnc5ccc(-c6cnc7ccccc7c6)cc5c43)cc2C(F)(F)F)CC1 | 0.244% |

| SMILES | activity (normalised, proliferation) |
| --- | --- |
| COc1cc(C)c2c(Oc3cccc(C(F)(F)F)c3)c(OC)cc(NCCCC(C)N)c2n1 (stereo not given) | -2.19% |
| O=C1NC(=O)C(=Cc2ccc3nccc(-c4ccncc4)c3c2)S1 | 0.554% |
| CN(Cc1cnc2nc(N)nc(N)c2n1)c1ccc(C(=O)N[C@@H](CCC(=O)O)C(=O)O)cc1 | 0.621% |
| CC[C@H]1OC(=O)[C@H](C)[C@@H](O[C@H]2C[C@@](C)(OC)[C@@H](O)[C@H](C)O2)[C@H](C)[C@@H](O[C@@H]2O[C@H](C)C[C@H](N(C)C)[C@@H]2O)[C@](C)(O)C[C@@H](C)CN(C)[C@H](C)[C@@H](O)[C@]1(C)O | -0.367% |
| COc1ccc(-c2ccc3ncc4c(c3c2)n(-c2ccc(N3CCNCC3)c(C(F)(F)F)c2)c(=O)n4C)cn1 | 5.42% |
| CC(C=CC(=O)NO)=C[C@@H](C)C(=O)c1ccc(N(C)C)cc1 | -0.304% |
| COc1cc(NC(C)CCCN)c2ncccc2c1 (stereo not given) | 0.241% |
| Cn1c(=O)n(-c2ccc(C(C)(C)C#N)cc2)c2c3cc(-c4cnc5ccccc5c4)ccc3ncc21 | 1.54% |
| CC[C@H]1OC(=O)[C@H](C)C(=O)[C@H](C)[C@@H](O[C@H]2O[C@H](C)C[C@H](N(C)C)[C@@H]2O)[C@](C)(OC)C[C@@H](C)C(=O)[C@H](C)[C@H]2N(CCCCn3cnc(-c4cccnc4)c3)C(=O)O[C@]12C | 5.95% |
| CCc1cc(Nc2nccc(-c3c(-c4ccc(OC)c(C(=O)Nc5c(F)cccc5F)c4)nc4ccccn34)n2)c(OC)cc1N1CCC(N2CCN(S(C)(=O)=O)CC2)CC1 | 0.0178% |
| Cn1cc(C2=C(c3c4n(c5ccccc35)CCC(CN)C4)C(=O)NC2=O)c2ccccc21 (stereo not given) | -0.862% |
| CCN[C@H]1C[C@H](C)S(=O)(=O)c2sc(S(N)(=O)=O)cc21 | 37.3% |
| CC[C@H]1CN2CCc3cc(OC)c(OC)cc3[C@H]2C[C@@H]1C[C@@H]1NCCc2cc(OC)c(OC)cc21 | -0.337% |
| O=C(Nc1ccc([N+](=O)[O-])cc1Cl)c1cc(Cl)ccc1O | 99.3% |
| COc1ccc(-c2nc(N3CCOCC3)c3sc(CN(C)c4ncc(C(=O)NO)cn4)cc3n2)cn1 | -1.14% |
| COc1ccc2nc3cc(Cl)ccc3c(Nc3cc(CN4CCCC4)c(O)c(CN4CCCC4)c3)c2n1 | -3.23% |
| CCC(C=C[C@@H]1OC(=O)C=C[C@H]1C)=C[C@H](C)CC=CC(C)=C[C@@H](C)C(=O)[C@@H](C)[C@H](O)[C@@H](C)CC(C)=CC(=O)O | 105% [at 1.88 µM] |
| C[C@H](Cn1cnc2c(N)ncnc21)OCP(=O)(O)O | 92.2% |
| CC(C)Oc1cc(Nc2nc(N[C@@H](C)c3ccc(F)cn3)ncc2Cl)[nH]n1 | 2.89% |
| C[C@H]1[C@@H](OC(=O)CCC(=O)O)O[C@@H]2O[C@@]3(C)CC[C@@H]4[C@H](C)CC[C@@H]1[C@@]24OO3 | -0.479% |
